The record followed here is PubChem BioAssay AID1851 (National Center for Advancing Translational Sciences (NCATS), 2009).

A word on the AC50: it is the concentration giving half of the maximal activity seen.

The campaign covered roughly 16,000 compounds. About 2,600 (16%) were called active. Another 20% or so got no clear call; they are omitted. Calls follow the shape of the dose curve; as a rule, active = well fitted curve in the direction sought with a large enough effect; inconclusive = small, poorly fitted or top-dose-only effect, or effect the other way; inactive = no such curve, though single readings can be large or run the other way. These entries were drawn from the full list.
% is scaled to controls: 0 for no effect and ±100 for the full control effect.

The target in the test is Cytochrome P450 2D6 (Homo sapiens) (UniProt P10635). Nature of the test: Cytochrome panel assay with activity outcomes. The note with it: recombinant CYP, pro-luciferin dealkylation, luminescence, p450-cyp2d6; series mostly up to 57.1 µM.
Sequence of Cytochrome P450 2D6 (Homo sapiens) (P10635 whole entry, looked up): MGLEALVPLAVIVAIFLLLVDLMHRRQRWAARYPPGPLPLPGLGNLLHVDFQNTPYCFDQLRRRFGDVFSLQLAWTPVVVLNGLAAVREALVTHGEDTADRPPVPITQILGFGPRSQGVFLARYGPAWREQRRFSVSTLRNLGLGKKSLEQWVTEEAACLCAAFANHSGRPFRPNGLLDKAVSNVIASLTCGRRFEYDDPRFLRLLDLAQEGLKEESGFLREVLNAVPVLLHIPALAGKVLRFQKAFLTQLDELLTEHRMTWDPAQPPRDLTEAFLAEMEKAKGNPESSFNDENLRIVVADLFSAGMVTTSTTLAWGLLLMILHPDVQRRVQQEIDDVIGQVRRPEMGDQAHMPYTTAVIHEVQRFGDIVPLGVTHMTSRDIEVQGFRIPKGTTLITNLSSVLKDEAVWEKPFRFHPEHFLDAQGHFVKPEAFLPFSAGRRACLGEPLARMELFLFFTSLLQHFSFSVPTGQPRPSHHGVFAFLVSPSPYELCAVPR
Regarding `CC(C)(C)NC[C@H](O)c1cc(O)cc(O)c1`, the AC50 result is “inactive”.

Take `O=C(c1ccncc1)N1CCC2(CCCN(Cc3ccccc3)C2)CC1`: the AC50 result is “inactive”.

For the compound `O=S(=O)(N/N=C\c1cccn1-c1ccccc1)c1ccc2ccccc2c1`, the half-maximal activity concentration (AC50) is 5.01 µM (active).

As to `C=CCN=C1CC(C)(C)CC(=O)/C1=C(/O)CCC(=O)OC`, the AC50 entry was “inactive”.

Take `NCCCCCC(=O)O`: the AC50 entry was “inactive”.

Take `O=C(Nc1cccc(F)c1)N1CCC2(CC1)CCN(C(=O)c1ccco1)CC2`: the AC50 result is “inactive”.

On to `COc1ccc(NC(=O)c2ccc(COc3ccccc3)o2)cc1`, for which the AC50 result is “inactive”.

For `Cn1c(=O)c2[nH]c(CCCc3ccc([N+](=O)[O-])cc3)nc2n(C)c1=O`, the activity, negative = inhibition is -15.3% [at 11.4 µM] (inactive).

Consider `O=c1c(-c2ccccc2)nc2cnc(N3CCOCC3)nc2n1Cc1cccs1`, for which the AC50 entry was “inactive”.

As for `O=C(O)C[C@@H](C(=O)O)C1c2ccccc2-c2ccccc21`, the activity, negative = inhibition was 6.65% [at 11.4 µM] (inactive).

Regarding `Cc1ccc(-c2nc3c(=O)n(C)c4ccccc4c3o2)cc1`, the AC50 entry was “inactive”.

With `O=C(Nc1cccc(F)c1)N1CCCC2(CCN(C(=O)c3cc(C(F)(F)F)cc(C(F)(F)F)c3)CC2)C1`, the AC50 entry was “inactive”.

For `C/C(=C\c1ccc(Cl)cc1)C(C)(C)C(=O)O`, the activity, negative = inhibition is 6.46% [at 11.4 µM] (inactive).

Regarding `O=C(c1cnc(N2CCN(c3ncccn3)CC2)c2ccccc12)N1CCN(c2ccccn2)CC1`, the concentration at half-maximal activity (AC50) was 11.2 µM (active).

On to `OC(CNCc1ccc(F)cc1)(c1ccc(F)cc1)c1ccc(F)cc1`, for which the AC50 was 0.794 µM (active).

As for `O=C(O)c1cc([N+](=O)[O-])ccc1NCCCc1ccccc1`, the AC50 entry is “inactive”.

As for `CCC(Sc1ncccc1C(=O)O)C(=O)N1CCOCC1` (stereo not given), the AC50 entry is “inactive”.

Take `COc1ccccc1CN1CC[C@@]2(CCCN(C(=O)c3cccn3C)C2)C1`: the AC50 is 0.316 µM (active).

Take `CC(C)OC(=O)CSc1nc(-c2ccc(F)cc2)nc2ccc(F)cc12`: the AC50 entry was “inactive”.

Take `Cc1ccc2[nH]c3c(N4CCc5ccccc5C4)ncnc3c2c1`: the AC50 is 0.708 µM (active).

For the compound `COc1ccc(NC(=O)N2CC[C@@]3(CCCN(C(=O)c4cccn4C)C3)C2)cc1`, the AC50 entry was “inactive”.

As to `COC(=O)N1CCC[C@@]2(CCN(C(c3ccccc3)c3ccccc3)C2)C1`, the concentration at half-maximal activity (AC50) is 2 µM (active).

On to `Fc1ccc(C2CC(c3ccco3)=NN2c2ccccc2)cc1` (stereo not given), for which the half-maximal activity concentration (AC50) is 8.91 µM (active).

With `COCCn1c(=O)c(-c2ccc(OC)cc2)nc2cnc(N3CCNCC3)nc21`, the AC50 result was “inactive”.

As to `O=C(NNC(=O)c1cccnc1)Nc1cccc2ccccc12`, the AC50 result was “inactive”.

As to `CC(C)c1nc2ccccn2c1NC1CCCCC1`, the concentration at half-maximal activity (AC50) is 3.16 µM (active).

`COc1ccc(CNc2ccnc(-c3ccc(N(C)C)cc3)n2)c(OC)c1`: the AC50 is 12.6 µM (active).

For the compound `CCOC(=O)C1=C(CSc2nc3ccccc3s2)NC(=O)NC1c1cc(C)ccc1C` (stereo not given), the AC50 entry was “inactive”.

Regarding `Cc1cccc(C(=O)NC2CCN(C(=S)NCc3ccco3)CC2)c1`, the AC50 result was “inactive”.

`COC(=O)C(NNc1ccccc1)(NC(=O)c1ccccc1F)C(F)(F)F` (stereo not given): the AC50 result was “inactive”.

With `CN(C)S(=O)(=O)Oc1ccc(Cl)cc1C(=O)Nc1cccc(C(F)(F)F)c1`, the AC50 entry is “inactive”.

As for `CN(C)c1ccc(-c2cncnc2Nc2ccc(F)cc2)cc1`, the AC50 is 25.1 µM (active).

Regarding `COc1ccc(-c2csc(NC(=O)CCn3cnc4ccccc4c3=O)n2)cc1OC`, the AC50 entry was “inactive”.

In the case of `C=CCNC(=O)C1CCN(S(=O)(=O)CC)CC1`, the AC50 result is “inactive”.

For the compound `CCC(NC(=O)c1ccccc1NC(=O)c1ccco1)C(=O)NC1CCCCC1` (stereo not given), the AC50 entry is “inactive”.

As for `Cc1nnc(SCC(=O)N2CC(=O)Nc3ccccc32)n1Cc1ccccc1`, the AC50 entry was “inactive”.

On to `CCOC(=O)c1nnc(-c2ccccc2)nc1NCc1ccccc1`, for which the AC50 entry is “inactive”.

On to `NNc1nncc2ccccc12`, for which the AC50 result is “inactive”.

As to `CCCCNC(=O)CCC(=O)Nc1ccc2nc(N3CCOCC3)cc(C)c2c1`, the AC50 entry is “inactive”.

For `CCN1CCc2nc(N)oc2CC1`, the AC50 result was “inactive”.

On to `Fc1ccc(C(OCCCc2cnc[nH]2)c2ccc(F)cc2)cc1`, for which the half-maximal activity concentration (AC50) was 0.631 µM (active).

Consider `CCCNC1CCS(=O)(=O)C1` (stereo not given), for which the AC50 result is “inactive”.

With `COc1ccc(CC(NC(C)=O)C(=O)NC2CCN(C(=O)Nc3ccc(Cl)cc3)CC2)cc1OC` (stereo not given), the AC50 entry is “inactive”.

For the compound `CC1(C)NC(=O)N(c2ccc([N+](=O)[O-])c(C(F)(F)F)c2)C1=O`, the AC50 result is “inactive”.

As for `COc1ccc(-c2nc(C#N)c(N3CCC(C(N)=O)CC3)o2)cc1OC`, the AC50 entry is “inactive”.

Regarding `CCCCCC(=O)O[C@H](CC(=O)O)C[N+](C)(C)C`, the AC50 result was “inactive”.

For `CSc1ccccc1N1CCN(C(=O)Nc2ccc3c(c2)NC(=O)CO3)CC1`, the AC50 result is “inactive”.

With `Cc1ccc(Cl)c(Nc2ccccc2C(=O)O)c1Cl`, the AC50 entry is “inactive”.

In the case of `C/C(=N\NC(=O)c1cccc(F)c1)c1ccc(Br)s1`, the AC50 entry was “inactive”.

As for `CCOC(=O)c1cncc(C(=O)O)c1`, the AC50 result was “inactive”.

With `c1ccc(CN(CC2=NCCN2)c2ccccc2)cc1`, the half-maximal activity concentration (AC50) is 2.51 µM (active).

Take `CC1(C)CC(=O)C2=C(C1)N(c1ccc(F)cc1)C(N)=C(C#N)C2c1cccs1` (stereo not given): the AC50 result was “inactive”.

Regarding `Cc1cccc(CSCCNC(=O)c2ccc(N(C)S(=O)(=O)c3ccccc3)cc2)c1`, the concentration at half-maximal activity (AC50) is 3.98 µM (active).

Consider `CN1C2C=C(N(CCc3c[nH]c4ccccc34)C(=O)c3ccc(Cl)cc3)CC1CC2` (stereo not given), for which the AC50 was 0.398 µM (active).

Regarding `CN1CCN(c2ccc([N+](=O)[O-])cc2C(=O)N2CCOCC2)CC1`, the AC50 entry is “inactive”.

For the compound `Cc1cc2nnc(SCC(=O)OC(C)C)n2c2ccccc12`, the AC50 result was “inactive”.

For `CN(C)C(=O)c1ccc(-c2cncnc2NCCc2cnc[nH]2)cc1`, the half-maximal activity concentration (AC50) was 0.794 µM (active).

With `CN(C)C(=O)c1ccc(-c2cc(NCc3cccnc3)ncn2)cc1`, the AC50 entry is “inactive”.

Turning to `CC1=C(C(=O)Nc2ccccc2)C(c2ccco2)NC(=S)N1` (stereo not given), the AC50 result was “inactive”.

Consider `COc1cc(CNCCc2c[nH]c3ccccc23)ccc1OCc1ccccc1F`, for which the AC50 was 3.98 µM (active).

For `CCc1nnc(SCc2ccc(OC(C)C)cc2)n1N`, the AC50 entry is “inactive”.

As to `COCCN=C1Sc2nc3c(C)cccc3cc2CN1Cc1ccco1`, the concentration at half-maximal activity (AC50) was 14.1 µM (active).

As for `CN(C)C[C@H]1CCC2=C(C1=O)C(c1ccc(Cl)c(Cl)c1)C1=C(CC[C@H](CN(C)C)C1=O)O2`, the activity, negative = inhibition was -12.4% [at 11.4 µM] (inactive).

With `COc1cccc(Cn2nnc3c(=O)[nH]c(C4CCCN(C(=O)c5ccccc5Cl)C4)nc32)c1` (stereo not given), the half-maximal activity concentration (AC50) is 15.8 µM (active).

For `c1cncc(-c2ccc3ncnc(NC4CCNCC4)c3c2)c1`, the AC50 entry was “inactive”.

As to `COCC(=O)N1CCC2(CC1)CCN(c1cccc(-c3ccccc3)c1)CC2`, the AC50 entry is “inactive”.

Regarding `Cn1cc(-c2nc3cncnc3n(Cc3ccccc3Cl)c2=O)c2ccccc21`, the AC50 result was “inactive”.

`COc1ccc(-c2cc(C(=O)NCc3cccnc3)no2)cc1OC`: the AC50 result was “inactive”.

With `Cc1ccc(S(=O)(=O)N2CCN(S(C)(=O)=O)C2)cc1`, the AC50 entry is “inactive”.

Take `COC(=O)CCC(=O)Nc1cccc2ccccc12`: the AC50 entry is “inactive”.

Take `CC(=O)N1N=C(c2cccc([N+](=O)[O-])c2)OC1c1ccc(Cl)cc1Cl` (stereo not given): the AC50 result is “inactive”.

Turning to `O=C(c1ccccc1)c1ccc2n1CC[C@H]2C(=O)O`, the AC50 entry is “inactive”.

With `C=CCNc1sc(C(=O)c2ccccc2)c(N)c1C#N`, the AC50 entry was “inactive”.

As to `COC(=O)c1ccc(Oc2coc3cc(OCc4cnn(-c5ccccc5)c4)ccc3c2=O)cc1`, the AC50 result was “inactive”.

With `NC(=S)NCCC[C@@H](N)C(=O)O`, the AC50 entry was “inactive”.

As to `c1ccc(SCc2nc3ccccc3[nH]2)cc1`, the AC50 was 10 µM (active).

For `COC(=O)[C@H](C)NC(=O)[C@@H](C)CO`, the activity, negative = inhibition was -0.424% [at 11.4 µM] (inactive).

On to `O=C(O)CCC(=O)N1CCc2cc(S(=O)(=O)N3CCCCC3)ccc21`, for which the AC50 result is “inactive”.

Take `COC(=O)c1cc(/C=C/c2ccccc2)on1`: the AC50 result is “inactive”.

`CCOc1cc2[nH]c(=S)n(CCC(=O)N3CCc4ccccc4C3)c(=O)c2cc1OCC`: the AC50 entry is “inactive”.

`CN1CCN(C2CC(=O)N(Cc3ccc(N4CCCC4=O)cc3)C2=O)CC1` (stereo not given): the AC50 result is “inactive”.

`COc1cccc(Cn2c(NCc3cccnc3)nc3c2c(=O)n(C)c(=O)n3C)c1`: the AC50 result is “inactive”.

Take `CC1=C[N+](=O)c2ccccc2[N+]1=O`: the activity, negative = inhibition is 22.3% [at 11.4 µM] (inactive).

`CC(Sc1nnc(Cc2cccs2)n1C1CCCCC1)C(N)=O` (stereo not given): the AC50 result is “inactive”.

Turning to `CN(C)c1ccc(N=C/C=C2\N(C)c3ccccc3C2(C)C)cc1`, the AC50 is 2.24 µM (active).

For `CC1CSc2nc3sc4c(c3c(=O)n21)CCCC4` (stereo not given), the AC50 result is “inactive”.

For the compound `COc1cccc(-c2nc(NCCN3CCOCC3)c3ccccc3n2)c1`, the half-maximal activity concentration (AC50) was 12.6 µM (active).

Take `Cc1nc2cncnc2n(-c2ccccc2)c1=O`: the AC50 entry is “inactive”.

On to `C=CCN(CC=C)C(=S)Nc1ccccc1`, for which the AC50 result is “inactive”.

As to `O=C(COc1ccccc1)Nc1ccc(-c2nnc(-c3ccco3)o2)cc1`, the AC50 result was “inactive”.

As for `COc1ccc(O[C@H]2C=C[C@@H](c3ccccc3)O[C@@H]2CO/N=C\[C@@H](C)[C@H](OCc2ccccc2)C(C)C)cc1`, the activity, negative = inhibition is 8.39% [at 11.4 µM] (inactive).

Regarding `COc1ccc(-c2cc(CNC(C)=O)on2)cc1`, the AC50 entry was “inactive”.

As for `CC(=O)NCCNc1ncnc2ccc(-c3ccc(C(=O)N(C)C)cc3)cc12`, the AC50 entry was “inactive”.

For `O=c1[nH]c(=O)n([C@@H]2C[C@H](O)[C@H](CO)O2)cc1C(F)(F)F`, the AC50 entry was “inactive”.

For the compound `CC(C)(C)C(=O)NC(=S)NCCc1ccccc1`, the AC50 result is “inactive”.

`CCOC(=O)C1CCCN(C(=O)c2sc3nc(-c4ccc(OC)cc4)cn3c2C)C1` (stereo not given): the AC50 entry is “inactive”.

In the case of `C[N+](C)(N)Cc1csc(-c2ccc(Cl)cc2)n1`, the activity, negative = inhibition was -18.9% [at 11.4 µM] (inactive).

As to `Cc1ccc(-c2ccc(CCC(=O)O)n2CC2CCCO2)cc1` (stereo not given), the AC50 entry is “inactive”.

In the case of `CN[C@@H](c1ccncc1)[C@@H](NC)c1ccncc1`, the activity, negative = inhibition was -10.1% [at 11.4 µM] (inactive).

`O=[N+]([O-])c1cccc2c[nH]nc12`: the AC50 entry is “inactive”.

Turning to `N#C/C(=C(\O)C(=O)O)c1ccc(-c2cccc3ccccc23)cc1`, the activity, negative = inhibition was 14.5% [at 11.4 µM] (inactive).

Consider `O=C(O)c1sc2cc(C(F)(F)F)cnc2c1-c1ccccc1`, for which the AC50 result is “inactive”.

Regarding `O=C(CCCCCN1C(=O)c2ccccc2C1=O)NCc1ccccn1`, the AC50 entry is “inactive”.

Take `O=C1CCCC=C1[C@@H](O)CCOC(c1ccccc1)(c1ccccc1)c1ccccc1`: the activity, negative = inhibition is -20.1% [at 11.4 µM] (inactive).

For `CCCC(=O)NNC(=O)Nc1ccccc1`, the AC50 entry is “inactive”.
